CIT2-GFP yeast: yeast TOR pathway CIT2-GFP modulation. AID 2029. GFP response vs DMSO, % at 10 µM. S. cerevisiae CIT2-GFP strain, flow cytometry, 3 h; 100 means same as DMSO wells. 0.065% of 320,000 active;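 active = GFP response relative to DMSO above a set limit, near the screen mean plus 3 SD, cut at about 150% in these data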;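 note: ratio of well median GFP fluorescence to mean of DMSO wells on the plate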
MEP2 TOR yeast: alters MEP2-GFP fluorescence in TOR pathway yeast screen; AID 2016; 0.51% of 330,000 active; GFP response vs DMSO, % at 10 µM; S. cerevisiae MEP2-GFP strain, flow cytometry GFP, 3 h; 100% = DMSO control level;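 active = GFP response versus DMSO above a set limit, roughly screen mean plus 3 SD, cut at about 180% in these data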;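 note: median GFP fluorescence of the barcode-gated MEP2-GFP cells per well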
LAP4 TOR yeast: yeast TOR pathway LAP4-GFP modulation; S. cerevisiae LAP4-GFP multiplex, flow cytometry GFP, 3 h; median GFP as percent of DMSO wells; GFP response vs DMSO, % at 10 µM; 0.34% of 320,000 active;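 active = GFP response vs DMSO above a set limit, about the screen mean plus 3 SD, cut at about 150% in these data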
AGP1-GFP MLPCN: alters AGP1-GFP fluorescence in TOR pathway yeast screen | S. cerevisiae AGP1-GFP multiplex flow cytometry, 3 h; GFP as percent of DMSO wells | 0.02% of 320,000 active | GFP response vs DMSO, % at 10 µM;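 active = GFP response relative to DMSO above a set limit, near screen average plus 3 SD, cut at about 150% in these data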;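 note: median GFP channel fluorescence of the gated AGP1 strain per well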
RPL19A-GFP yeast: yeast TOR pathway RPL19A-GFP modulation | S. cerevisiae RPL19A-GFP strain, flow cytometry, 3 h; active compounds read low | percent response vs DMSO, % at 10 µM | 0.3% of 330,000 active | AID 2025;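 active = percent response vs DMSO below 50%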;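 note: median channel GFP fluorescence of the barcoded RPL19A-GFP strain; lower means less RPL19A-GFP as with rapamycin TOR inhibition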
DSG3 Ab inh: blocks pemphigus antibody binding to human desmoglein-3; P32926; AID 588358; 0.48% of 310,000 active; binding (percent of control), % at 10 µM; DSG3-coupled beads, scFv-anti-DSG3-GFP binding, flow cytometry; active compounds read low;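 active = binding more than 3 SD below its plate's average and above zero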;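 note: hits lower antibody fragment binding to DSG3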
LAP4 cherry2: reconfirmed LAP4-GFP TOR pathway modulator in yeast. shares compounds with LAP4 TOR yeast. S. cerevisiae LAP4-GFP strain, flow cytometry GFP, 3 h. GFP response vs DMSO, % at 10 µM. 20% of 590 active. AID 2621;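 active = GFP signal as percent of the solvent control above about 150%, meaning raised reporter expression, limit read from the data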
MEP2 cherry2: second confirmation of modulators of TOR reporter MEP2-GFP in yeast; 10% of 590 active; shares compounds with LAP4 TOR yeast; GFP response vs DMSO, % at 10 µM; AID 2622; S. cerevisiae MEP2-GFP strain, flow cytometry GFP, 3 h;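 active = GFP signal above 150% of the solvent control wells, that is a rise of more than half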;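 note: median channel GFP fluorescence of all gated yeast cells per well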
RPL19A GFP CP2: second confirmation of modulators of TOR reporter RPL19A-GFP in yeast; shares compounds with LAP4 TOR yeast; S. cerevisiae RPL19A-GFP strain, flow cytometry GFP, 3 h; active compounds read low; 100% means same as DMSO wells; GFP response vs DMSO, % at 10 µM; 3% of 590 active;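 active = under 65% GFP response relative to DMSO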;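 note: median GFP channel fluorescence per well over the all cells gate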
CIT2 GFP CP2: yeast CIT2-GFP TOR reporter modulation, second cherry pick | shares compounds with LAP4 TOR yeast | S. cerevisiae CIT2-GFP strain, flow cytometry GFP, 3 h; DMSO control wells read 100% | GFP response vs DMSO, % at 10 µM | 8% of 590 active;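 active = GFP response vs DMSO above about 150%, limit read from the data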;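 note: median green fluorescence per well over all gated yeast cells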
AGP1 GFP CP2: second confirmation of modulators of TOR reporter AGP1-GFP in yeast; S. cerevisiae AGP1-GFP strain, flow cytometry GFP, 3 h; percent response vs DMSO, % at 10 µM; shares compounds with LAP4 TOR yeast; 590 tested, under 10 active;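 active = over 150 percent of DMSO response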;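 note: median GFP channel fluorescence over all cells without mother daughter split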
s288c autofluor: yeast s288c autofluorescence artifact, counter-screen; S. cerevisiae s288c, 520 nm autofluorescence, flow cytometry, 3 h; active compounds read high; zero means same as solvent-only cells; 610 tested, under 10 active; shares compounds with LAP4 TOR yeast; fluorescence change (kMESF span) at 33 µM;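 active = fluorescence span over the dose series, or activity score, above about 33, limit read from the data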
s288c autofl DR: counter-screen for autofluorescence of TOR hits in yeast s288c; AID 488829; fluorescence change (span) at 33 µM; S. cerevisiae s288c parental, compound autofluorescence, flow cytometry, 3 h; 110 tested, under 10 active; shares compounds with LAP4 TOR yeast;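 active = fluorescence change span, or the activity score built from it, above 25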
TORC1 bypass gr: stops wildtype yeast growth while TORC1 bypass cells still grow; shares compounds with LAP4 TOR yeast; S. cerevisiae BY4741 spot growth rating, 48-72 h; active compounds read low; growth rating (0-3) at 30 µM; 120 tested, under 10 active;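 active = growth rating at most 1 for wild type yeast while the TORC1 bypass strain still grows fully, rated 3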
A number is an active result; - = inactive; . = not tested or not shown; [ ] = another dose, or the depositor's remark. The list is not random: actives were taken first. Their share in the collection is about 1.2%.

SMILES | CIT2-GFP yeast | MEP2 TOR yeast | LAP4 TOR yeast | AGP1-GFP MLPCN | RPL19A-GFP yeast | DSG3 Ab inh | s288c autofluor | others
Cc1ccc(NC(=O)c2cc(N3C(=O)C=CC3=O)ccc2Cl)cc1C | - | - | - | - | - | 88.7 | - | LAP4 cherry2=156.3;MEP2 cherry2=167.7;RPL19A GFP CP2=-;CIT2 GFP CP2=-;AGP1 GFP CP2=-
Cc1nn2c(-c3ccncc3)nnc2c2ccccc12 | - | - | - | - | - | . | - | LAP4 cherry2=-;MEP2 cherry2=-;RPL19A GFP CP2=64.5;CIT2 GFP CP2=-;AGP1 GFP CP2=-;s288c autofl DR=-;TORC1 bypass gr=-
COc1ccc(NC(=O)COC(=O)C2COc3ccccc3O2)cc1OC (configuration not stated) | . | . | . | . | . | - | .
c1ccc(N=NC2=NN(c3ccccc3)CS2)cc1 | . | . | . | . | . | - | .
Nc1nc(Nc2cccc(Cl)c2)nc(Nc2cccc(F)c2)c1[N+](=O)[O-] | . | . | . | . | . | . | . | s288c autofl DR=-;TORC1 bypass gr=-
COCCCNc1nc(N)c([N+](=O)[O-])c(Nc2cccc(F)c2)n1 | . | . | . | . | . | . | . | s288c autofl DR=-;TORC1 bypass gr=-
Cc1cccc(NC(c2ccc(C)s2)c2ccc3ccc(C)nc3c2O)n1 (configuration not stated) | - | - | 176.5 | - | - | - | -
Cc1cccc(NC(=O)c2nc[nH]c2C(=O)N[C@H](C)CO)c1 | . | . | . | . | . | - | .
O=C(c1cccc(Cl)c1)N1CCCC(C(=O)N2CCN(c3ccccc3)CC2)C1 (configuration not stated) | - | - | - | - | - | - | .
COc1ccc(N2CCN(C(=O)c3ccccc3)CC2)c([N+](=O)[O-])c1 | - | - | 189.3 | - | - | - | -
CCOc1ccc(-c2nc(CS(=O)(=O)CC(=O)NCc3ccc(F)cc3)c(C)o2)cc1 | - | 177 | 181 | - | - | - | . | LAP4 cherry2=-;MEP2 cherry2=-;RPL19A GFP CP2=-;CIT2 GFP CP2=-;AGP1 GFP CP2=-
COc1cccc(Cn2nnc(C(=O)Nc3ccc(C)cc3)c2N)c1 | - | - | - | - | - | - | .
CCN(CC)C1=CC2=CC(=C(C#N)C#N)CCC2CC1 (configuration not stated) | 310[may fluoresce green] | 297[may fluoresce green] | 197[may fluoresce green] | - | - | - | . | LAP4 cherry2=354;MEP2 cherry2=470;RPL19A GFP CP2=-;CIT2 GFP CP2=434;AGP1 GFP CP2=-
COc1ccc(NC2=C(Cl)C(=O)N(CCc3ccccc3)C2=O)c(OC)c1 | - | - | - | - | - | - | -
COc1ccc(CCNC2=C(Cl)C(=O)N(CCc3ccc(OC)c(OC)c3)C2=O)cc1OC | - | - | - | - | - | - | -
Cc1ccccc1N=Nc1ccc(O)c2ncccc12 | - | - | 178 | - | - | - | - | LAP4 cherry2=216;MEP2 cherry2=-;RPL19A GFP CP2=-;CIT2 GFP CP2=156;AGP1 GFP CP2=-
N/C(=N\OC(=O)COc1ccc(Cl)cc1Cl)c1ccncc1 | . | . | . | . | . | - | .
O=C(Cn1nc(C(=O)O)c2ccccc2c1=O)Nc1cccc(S(=O)(=O)N2CCCCC2)c1 | - | - | - | - | - | - | .
Cc1nc2ccc(CCO)cc2s1 | - | - | - | - | - | - | .
COc1ccc(N2C(=O)C(Cl)=C(NCc3ccccc3)C2=O)cc1 | - | - | - | - | - | - | -
CC(C)(C)C1CCc2sc(-c3nnc(CCl)o3)cc2C1 (configuration not stated) | - | - | - | - | - | - | . | LAP4 cherry2=-;MEP2 cherry2=-;RPL19A GFP CP2=-;CIT2 GFP CP2=-;AGP1 GFP CP2=-
CCOC(=O)/C(=C\c1cn(C)c2ccccc12)[N+](=O)[O-] | - | - | 207.2 | - | - | - | -
O=C(Nc1cccc(-c2cn3c(n2)SCC3)c1)c1ccc2c(c1)OCO2 | - | - | - | - | - | - | .
Cc1ccc2c(c1)/C(=C/c1ccccc1C)C(=O)N2 | - | - | - | - | - | - | .
CN(Cc1cnc2nc(N)nc(N)c2n1)c1ccc(C(=O)N[C@@H](CCC(=O)O)C(=O)O)cc1 | - | - | 233 | - | - | - | - | LAP4 cherry2=273;MEP2 cherry2=-;RPL19A GFP CP2=-;CIT2 GFP CP2=-;AGP1 GFP CP2=-
SMILES | CIT2-GFP yeast | MEP2 TOR yeast | LAP4 TOR yeast | AGP1-GFP MLPCN | RPL19A-GFP yeast | DSG3 Ab inh | s288c autofluor | others
O=C(Cc1ccc(Br)cc1)NC1CCCCC1 | . | - | - | - | - | - | .
CS(=O)(=O)N(CC(=O)NCCSCc1cccc(Cl)c1)c1ccc(F)cc1 | - | - | - | - | - | - | .
C#CCOc1c(Br)cc(/C=C2/C(=O)ON=C2C)cc1OC | - | - | 197 | - | - | - | - | LAP4 cherry2=187;MEP2 cherry2=-;RPL19A GFP CP2=-;CIT2 GFP CP2=-;AGP1 GFP CP2=-
CC(=O)N(\C=C/C=C/C=C1\Sc2ccccc2C1=O)c1ccccc1 | 200 | 283 | 167 | - | - | - | -
CCOC(=O)c1c(C)oc2c1c(C(c1ccncc1)N1CCOCC1)c(O)c1ccccc12 (configuration not stated) | - | - | 185 | . | - | . | -
COc1ccc(CCN2C(=O)C=CC2=O)cc1OC | . | . | . | . | . | - | .
CS(=O)(=O)N1N=C(c2ccccc2)CC1c1ccc2c(c1)OCO2 (configuration not stated) | 242.9 | 305.1 | 243.4 | - | - | . | 82.7
CC(C)C1N=C(c2ccc3c(c2)OCO3)CC(c2ccccc2O)N1 (configuration not stated) | - | - | - | - | - | - | .
COc1ccc(C(CCN2CCOCC2)c2c(OC)cc(OC)c3c(C)cc(=O)oc23)cc1 (configuration not stated) | . | . | . | . | . | - | .

Assay outcomes as filed in PubChem BioAssay.
